# Shown are actives, neighbours in structure and some others; about 3.4% of the full set was active somewhere.
# GPR151 ag: human GPR151 activation; Q8TDV0; PathHunter beta-arrestin GPR151 cells, luminescence; activation, % at 11.2 µM; 650,000 compounds, 1% hits; in the data active = activation above about 4.9%;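 also: 0% = median of compound wells and 100% = cells with positive control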
# MITF inh: human MITF inhibition, primary screen. O75030. AlphaScreen MITF homodimerization, bead proximity signal. inhibition, % at 2.6 µM. 650,000 compounds, 0.91% hits. AID 1259374; in the data active = inhibition above about 50%;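 also: 0% = vehicle wells with protein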
# Target sequence (O75030 whole entry, looked up): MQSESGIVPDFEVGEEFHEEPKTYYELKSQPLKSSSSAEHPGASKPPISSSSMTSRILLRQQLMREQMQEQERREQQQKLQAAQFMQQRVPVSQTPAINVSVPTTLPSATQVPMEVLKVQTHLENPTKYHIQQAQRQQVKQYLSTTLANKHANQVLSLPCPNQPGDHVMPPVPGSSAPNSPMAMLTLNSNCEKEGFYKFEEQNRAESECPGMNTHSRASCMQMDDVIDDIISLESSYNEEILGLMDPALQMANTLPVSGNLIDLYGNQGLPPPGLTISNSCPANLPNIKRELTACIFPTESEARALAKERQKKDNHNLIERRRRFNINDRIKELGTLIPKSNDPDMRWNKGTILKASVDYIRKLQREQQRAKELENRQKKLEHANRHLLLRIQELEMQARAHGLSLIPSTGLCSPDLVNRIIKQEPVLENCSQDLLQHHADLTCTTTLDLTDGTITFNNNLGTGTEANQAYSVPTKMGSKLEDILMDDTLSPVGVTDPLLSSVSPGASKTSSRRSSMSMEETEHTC
# FBW7 activator: activators of human E3 ligase FBW7; AlphaScreen FBW7–phospho-cyclin E peptide binding, activator screen; normalized activity (activation), % at 26.1 µM; 650,000 compounds, 0.13% hits; in the data active = normalized activity above about 1.9%;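 also: purified mutant Fbw7 with reduced substrate affinity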
# TEAD-YAP block: TEAD-YAP interaction inhibition; 640,000 compounds, 1.4% hits; inhibition, % at 9.12 µM; HEK-TIYL cells, TEAD-Gal4/YAP UAS-luciferase luminescence; in the data active = inhibition above about 32%;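 also: 0% = median of test compound wells and 100% = reference inhibitor wells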
# The depositor's hits bear a star.
SMILES,GPR151 ag,MITF inh,FBW7 activator,TEAD-YAP block
CCCCNC(=O)NCc1ccc(C(=O)O)cc1,1,-4,0,-5
O=C(CCc1c[nH]c2ccccc12)NCC1Cc2cc(-c3cncnc3)ccc2O1 (stereo not drawn),-1,-5,0,15
O=c1oc2c(Cl)cc(Cl)cc2cc1-c1nc(-c2ccccc2)cs1,1,10,0,-8
CN(Cc1cc([N+](=O)[O-])c2cccnc2c1O)C1CCCCC1,-2,114*,-1,29
O=C(Nc1ccc2c(c1)OCO2)N1CCC(c2nnc(C3CC3)s2)CC1,0,-15,2.6*,-23
CNC(=O)C12CC3CCC(CC(C3)C1)C2,0,3,0,-2
Cc1cc(/C=C2/C(=N)N3C=CSC3=NC2=O)c(C)n1-c1ccccc1,-2,5,0,88*
CC[n+]1c(I)ccc2cc(OC)ccc21,2,-1,0,-2
Cc1ncoc1C(=O)N1CCC(Oc2ccc(C(=O)NCCc3ccccc3)cc2)CC1,0,-2,0,50*
COC(=O)c1ccccc1NC(=O)NNC(=O)c1cc2ccccc2cc1O,2,8,0,1
Cc1cc2c(cc1C)C(c1cccc(Cl)c1)CC(=O)N2 (stereo not drawn),0,-11,0,37*
Cn1c(-c2ccccc2)cnc1NC(=O)c1ccccc1,-1,4,0,57*
CC(=O)Nc1nc2ccc(NC(=O)c3c([N+](=O)[O-])cnn3C)cc2s1,-1,7,0,53*
C[C@H]1NC(=O)[C@H]2CN(Cc3ccccc3Cl)CCN2C1=O,0,12,0,-6
Cc1ccccc1NC(=O)c1c(Cl)nc(Cl)c(Cl)c1Cl,-1,14,1,64*
CN(C)N=Nc1ccc(S(=O)(=O)NC(=O)C23CC4CC(CC(C4)C2)C3)cc1,1,11,0,7
Cc1c(C(=O)Nc2cccc(F)c2)nnn1-c1ccccc1F,-2,-1,0,43*
O=C1CCCN1CCn1cnc2c(Nc3ccc(N4CCOCC4)cc3)nc(Nc3ccc(N4CCOCC4)cc3)nc21,3,21,0,-3
O=C(COc1ccc(Cl)cc1Cl)Nc1cccc(O)c1,-1,15,0,71*
OC1CCN(c2cc(F)cc(-c3ccnc(Nc4ccc(-n5cnc(-c6ccccn6)n5)cc4)n3)c2)CC1,1,3,0,85*
COc1ccc(C2=NN(C(=O)c3cc(OC)c(OC)c(OC)c3)C(c3ccccc3F)C2)cc1OC (stereo not drawn),0,8,0,42*
O=C1OC(/C=C/c2ccccc2)=NC/1=C/c1ccc([N+](=O)[O-])cc1,-2,-21,0,4
COc1ccc(Cl)cc1NS(=O)(=O)c1ccc(C)cc1OC,0,-7,0,52*
O=C(CN1C(=O)/C(=C2\SC(N3CCOCC3)=NC2=O)c2ccccc21)Nc1cccc(C(F)(F)F)c1,1,15,0,6
Nc1nc(Nc2ccccc2)cc(N2CCOCC2)n1,0,4,0,-17
SMILES,GPR151 ag,MITF inh,FBW7 activator,TEAD-YAP block
COc1ccc(OC)c(C2C3=C(COC3=O)Nc3cc4c(cc32)OCO4)c1 (stereo not drawn),-1,-7,1,55*
Cc1ccc(C(=O)Nc2sc(C)c(C)c2C(=O)O)cc1,-2,-4,0,49*
CCN(c1ccccc1)S(=O)(=O)c1ccc(NC(=O)Nc2ccccc2)cc1,0,3,0,18
O=C(Nc1c[nH]c(=O)[nH]c1=O)c1ccc2c(c1)C(=O)N(c1ccccc1)C2=O,-2,10,0,-1
COc1ccc(-c2nc3c(=O)n(C)c(=O)nc-3n(C)n2)cc1,-9,5,0,98*
CCOC(=O)c1c(C)[nH]c(C(=O)N/N=C\c2cccc(OC)c2)c1C,1,-2,0,46*
CCNc1nc(NCC)n2c(SCC(=O)Nc3cccc(Cl)c3C)nnc2n1,1,76*,0,4
NC(=O)c1ccccc1OCC(=O)Nc1cccc(C(F)(F)F)c1,0,-1,0,-70
Cc1ccc(C2=CC(c3ccc(F)c(Br)c3)n3c(nc4ccccc43)N2)cc1 (stereo not drawn),-7,0,0,52*
Cc1ccc(C(=O)NC(C)Cc2cccs2)c(C)c1 (stereo not drawn),-7,4,0,88*
COCCN1C(=S)NC2c3ccccc3OC13CCCC23 (stereo not drawn),0,4,0,36*
COC(=O)c1ccccc1NC(=O)C/C(C)=N/NC(=O)CC#N,3,7,0,2
CCOc1cc(C(=O)NCc2nnc(SCC(=O)N3CCc4ccccc43)n2-c2cc(OC)ccc2OC)cc(OCC)c1OCC,-1,1,0,2
Cc1cc(C)c[n+](C2=Nc3ccccc3NC2=C(C#N)C#N)c1,-1,15,0,14
CC(C)(C)c1ccc(C2CC2C(=O)N/N=C\c2ccc[nH]2)cc1 (stereo not drawn),0,5,0,91*
O=C(CCCCCCC(=O)N/N=C/c1ccccc1O)N/N=C/c1ccccc1O,0,-10,0,4
O=C(NC1CC1)c1ccc(-c2nc(Nc3ccc(Oc4ccccc4)cc3)c3ncn(-c4ccsc4)c3n2)cc1,1,14,0,-2
COc1cc([N+](=O)[O-])ccc1N/C=C/C(=O)c1ccco1,0,15,0,71*
CC(c1ccccc1)N1COc2c(cc(Cl)c3cccnc23)C1 (stereo not drawn),2,64*,-1,48*
CCCOc1ccc(N2CCN(C(=O)COc3ccc(F)cc3)CC2)nn1,1,-5,3.3*,7
COc1ccccc1CC(=O)Nc1c(F)c(F)cc(F)c1F,-1,-9,0,-6
CCOCc1cc(CN2CCN(c3ccccc3OC)CC2)c(O)c2ncccc12,0,91*,-1,10
O=C(NCCc1ccc(O)cc1)c1cc(N2CCN(Cc3ccc4c(c3)OCO4)CC2)nc2ccccc12,0,12,0,48*
Cc1nn(-c2ccccc2)c(Cl)c1CNCCCOC(C)C,-1,34,0,-3
CC(C)NC1CCC(Nc2cc(Nc3ccccc3C(N)=O)c(C(F)(F)F)cn2)CC1 (stereo not drawn),-2,9,0,94*
SMILES,GPR151 ag,MITF inh,FBW7 activator,TEAD-YAP block
CCc1ccccc1NC(=O)c1ccc(NCc2ccc(OC)cc2)c([N+](=O)[O-])c1,0,2,0,57*
O=C(Nc1cccc(Cl)c1)c1ccc(Cl)c([N+](=O)[O-])c1,-1,27,0,45*
O=C(NCCc1ccccc1)c1ccc(OC2CCN(C(=O)c3cscn3)CC2)cc1,1,10,0,64*
C=CCOC(=O)C1=C(C)NC(=O)NC1c1ccc(OCCC)cc1 (stereo not drawn),-2,3,1,55*
CCOC(=O)c1c2c(n(C)c1CNC(C)C)C(=O)C(=O)c1ccc(Br)cc1-2,-1,6,0,13
Cc1cccc(N2C(=O)C3C=NNC3=NC2=S)c1 (stereo not drawn),1,-2,0,6
Cc1n[nH]c(=O)nc1N/N=C/c1cc(Br)ccc1O,-3,116*,0,76*
Oc1cccc(C=Nc2ccc(Br)cc2)c1O,3,-14,0,-6
CN(C)c1nc2cc([N+](=O)[O-])c([N+](=O)[O-])cc2nc1Nc1ccc(Br)cc1,3,11,0,9
O=C(C(c1ccccc1)c1ccccc1)N1CCN(S(=O)(=O)c2ccc(F)cc2)CC1,-1,18,0,12
Cc1cccc(C)c1NC(=O)c1nc(S(C)(=O)=O)ncc1Cl,0,-15,0,-25

# Screening results deposited in PubChem BioAssay by The Scripps Research Institute Molecular Screening Center.
